M1 antag = human M1 muscarinic receptor antagonists, primary screen, CHO-K1 cells, Fluo-8 calcium fluorescence, 1536-well. hit rate 1.3% among 360,000. inhibition, % at 3 µM. Muscarinic acetylcholine receptor M1 (Homo sapiens), P11229. CHO-K1 hM1, ACh EC80 antagonist;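 active = percent inhibition above its own plate's cutoff, namely the mean of that plate's compound wells plus 3 SD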;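 note: peak over basal fluorescence ratio during 140 s after agonist addition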
CHRM1 agonist = human M1 muscarinic receptor agonists, primary screen, Fluo-8 calcium fluorescence, CHO-K1 cells, HTS; CHO-K1 hM1, agonist mode; 0% DMSO, 100% acetylcholine EC100; activation, % at 3 µM; hit rate 0.33% among 360,000;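 active = activation above the run's mean compound activation plus 3 SD, cut at about 16% in these data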;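 note: peak over basal fluorescence ratio within a 140 s kinetic read after compound addition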
SKN-1 inh = suppressors of acrylamide-induced Pgst-4::GFP reporter in worms, primary screen, SKN-1 inhibitor project, whole organism, uHTS, GFP/RFP fluorescence ratio, strain VP596; inhibition, % at 21.8 µM; hit rate 0.49% among 360,000; C. elegans VP596 Pgst-4::GFP/RFP ratio, 24 h;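 active = interference check ratio from 0.5 to 1.5 plus GFP to RFP signal ratio inhibition reaching or exceeding a fixed threshold, cut at about 30% in these data, passing the limit was not always enough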
ATG4B inhibitor = ATG4B protease inhibitors, primary screen, biochemical, fluorescence, uHTS; hit rate 0.51% among 340,000; AID 504462, 2011; inhibition, % at 8.33 µM; ATG4B cleavage of LC3-PLA2, NBD-HPC fluorescence, 1 h; Cysteine protease ATG4B (Homo sapiens), Q9Y4P1; in the data active = inhibition above about 40%
Target sequence (Q9Y4P1 whole entry, looked up): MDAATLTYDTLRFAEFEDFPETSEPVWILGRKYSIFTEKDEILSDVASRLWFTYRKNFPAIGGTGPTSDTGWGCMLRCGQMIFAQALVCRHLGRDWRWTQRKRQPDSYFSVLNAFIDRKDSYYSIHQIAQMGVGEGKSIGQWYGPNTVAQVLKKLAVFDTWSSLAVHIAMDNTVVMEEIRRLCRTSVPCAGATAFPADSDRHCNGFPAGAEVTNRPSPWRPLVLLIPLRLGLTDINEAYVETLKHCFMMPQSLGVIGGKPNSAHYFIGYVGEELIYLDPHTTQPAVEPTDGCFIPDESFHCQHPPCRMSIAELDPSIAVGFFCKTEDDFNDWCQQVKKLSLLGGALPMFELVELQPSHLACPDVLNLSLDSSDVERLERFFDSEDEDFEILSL
CHRM1 PAM = human M1 muscarinic receptor positive allosteric modulators, primary screen, CHO-K1 cells, Fluo-8 calcium fluorescence, 1536-well. CHO-K1 hM1, ACh EC20; 0% = ACh EC20, 100% = maximal ACh. hit rate 0.088% among 360,000. activation, % at 3 µM. Muscarinic acetylcholine receptor M1 (Homo sapiens), P11229; in the data active = activation above about 19%, passing the limit was not always enough
Myeloid diff MLP = induction of myeloid progenitor differentiation, primary screen, cell-based, flow cytometry, MLPCN library; ER-HoxA9 myeloid progenitors, lysozyme-GFP differentiation; calls only at 10 µM; hit rate 1% among 360,000; AID 624256, 2012;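 active = normalized GFP-positive differentiation at or above the plate's own cutoff, the solvent-only control mean plus 3 SD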;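 note: cells exposed to compound for four days before flow analysis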
A number is an active result; 0 = inactive; ? = inconclusive; - = no result given; + = active, no number; ! = a repeat was not active. Sampled rows, rich in hits. Any-hit rate of the full collection: about 3.5%.

SMILES	M1 antag	CHRM1 agonist	SKN-1 inh	ATG4B inhibitor	CHRM1 PAM	Myeloid diff MLP
Nc1ncc(-c2ccc(-c3ccccc3)cc2F)cc1-c1ccccc1F	0	0	40	-	0	0
Cc1nc2ccccc2nc1OCc1cccc(Cl)c1	0	0	0	0	0	0
COC(=O)c1ccc(S(=O)(=O)N2CCCN(Cc3cccc(Br)c3F)CC2)n1C	0	0	0	0	0	0
CC(=O)C1=CCC(c2ccc(C)cc2)N(S(=O)(=O)c2ccc(C)cc2)C1 (stereo not given)	0	0	0	-	0	0
O=C(NCc1ccc2c(c1)OCO2)c1ccc(CN2CCc3ccccc3C2)cc1	32	0	0	0	0	0
COc1ccc2[nH]cc(/C=C/c3cc[n+](C)cc3)c2c1	0	0	0	0	0	+
CCOC(=O)C1(C)/C(=N/Nc2ccc(Cl)cc2)C(=O)C(=O)N1c1ccccc1 (stereo not given)	0	0	38	0	0	0
COc1ccc(NC(=O)c2cccc(N3C(=O)NC4CC3(C)Oc3ccccc34)c2)cc1 (stereo not given)	0	0	0	0	0	0
Cc1ccc(Cn2nnc(C(=O)Nc3cccc(C)c3C)c2N)cc1	0	39	0	0	0	0
CCN1CCN(Cc2ccc(NC(=O)c3ccc(C)c(NC(=O)c4nccn4C)c3)cc2C(F)(F)F)CC1	0	0	0	0	0	0
COc1ccccc1N/C=C/c1onc(C)c1[N+](=O)[O-]	0	0	0	0	0	0
Cc1cccc(CSc2nc3nc(C)cc(C)n3n2)c1	0	0	0	0	0	+
COc1ccc(C(=O)NCc2nnc(SCC(=O)NO)n2Cc2ccccc2)cc1	0	0	0	0	0	0
CCN(CC)c1ccc(/C=N/NC(=O)CNC(=O)c2ccc3c(c2)OCCO3)cc1	0	0	0	0	31.2	0
CCCN(CCC)C(=O)c1ccc2c(c1)N(CC)C(=O)c1ccccc1S2(=O)=O	42	0	0	0	0	0
N=c1c(C(=O)NCc2ccccc2)cc2c(=O)n3ccccc3nc2n1Cc1ccco1	0	0	37	0	0	0
Cc1cccc(-n2nc3c(c2NC(=O)C2CC2)CS(=O)(=O)C3)c1C	0	0	35.2	0	0	0
COc1ccccc1NC(=O)c1ccc(CN2CCOCC2)cc1	0	0	36	0	0	0
C[C@@H](c1ccccc1)N1Cc2ccccc2Oc2cc(Br)ccc2S1(=O)=O	0	0	0	0	0	0
c1ccc(OCCNc2ccn3nc(-c4ccccc4)cc3n2)cc1	0	0	0	-	0	0
O=C(c1cccc(S(=O)(=O)NCc2ccccc2)c1)N1CCN(c2ccccc2)CC1	0	0	0	0	0	+
CCOc1ccc2nc3cc(NCc4ccc(OC)cc4)ccc3c(N)c2c1	0	0	0	0	0	+
O/N=C/c1cccc[n+]1CCCCCC[n+]1ccccc1/C=N/O	45	0	0	0	0	0
CCn1nnnc1SCC(=O)N1CCc2ccccc21	0	0	0	0	0	0
O=C1C2=C(NC(=S)NC2c2ccc(Cl)cc2)NC(c2ccc(Cl)cc2)N1c1ccc(Cl)cc1 (stereo not given)	0	0	0	0	0	+
SMILES	M1 antag	CHRM1 agonist	SKN-1 inh	ATG4B inhibitor	CHRM1 PAM	Myeloid diff MLP
O=C(Nc1ccccc1C(=O)Nc1ccncc1)c1cccc([N+](=O)[O-])c1	0	0	0	0	0	0
COc1ccc(C2c3ccc(O)cc3Oc3ncn(Cc4ccco4)c(=N)c32)cc1OC (stereo not given)	0	0	0	0	0	0
COc1cccc(NC(=O)N2CCCC2C(=O)NCc2ccco2)c1 (stereo not given)	0	0	0	0	0	0
CC(C)Cn1c(N)c(C(=O)COC(=O)c2cc(-c3ccco3)nc3ccccc23)c(=O)n(C)c1=O	0	0	0	0	0	+
CC1(Cc2ccc(Cl)s2)C(=O)Nc2c(Cl)ccc(Cl)c21 (stereo not given)	32	0	0	-	0	0
CCC1CCCCN1CCCNC(=O)CCCOc1cc(=O)n(C)c2ccccc12 (stereo not given)	48.8	0	0	0	0	0
Cc1sc(NC(=O)CCC(=O)O)c(C#N)c1C	0	0	0	0	0	0
CCCCCCCCN1C(=O)[C@H](CC(=O)NCc2ccc(C)o2)C[C@@]2(C(=O)OCC)CCC=C12	-	-	0	-	-	0
COc1cc2ccccc2cc1C(=O)O	0	0	0	0	0	0
Cc1cn([C@@H](CCCCNC(=O)OC(C)(C)C)C(=O)NCCCCCCCCCCC(=O)N2CCN(C(=O)OC(C)(C)C)CC2)nn1	43.8	0	0	0	0	?
CCN(CC)c1ccc2c(-c3ccc(S(=O)(=O)O)cc3S(=O)(=O)[O-])c3ccc(=[N+](CC)CC)cc-3oc2c1	0	86	0	0	0	0
NC(=O)c1c(NC(=O)CN2CCOCC2)sc2c1CCC2	0	18.1	0	0	24.8	0
O=C(Nc1ccc(OC(F)F)c(Cl)c1)c1ccccn1	0	0	58.5	0	0	0
CC(C)c1ccccc1OCCCN1CCCC1	42	0	0	0	0	0
COc1ccc(CNC(=O)CCNC(=O)C2CCN(S(=O)(=O)c3ccc(OC)cc3)CC2)cc1	0	0	0	-	26.9	0
O=C(O)/C=C/c1ccc2ccccc2n1	0	0	0	0	0	0
CC(C)N(Cc1ccccc1)C(=O)c1ccc2nsnc2c1	0	0	0	0	0	0
Cc1ccc(-n2nc(C)c(=O)c(-c3ccccc3)c2NC(=O)C(C)C)cc1	0	0	0	0	0	0
O=C(c1ccccc1)C(Nc1ccccn1)c1ccccc1 (stereo not given)	35	0	0	0	0	0
N#Cc1c(Cl)cccc1N1CCC(C(N)=O)CC1	0	0	0	0	0	0
C=CCn1c(Cc2ccc(OCC)cc2)nnc1SCC(N)=O	0	0	0	0	0	+
N/C(=N\OC(=O)CSc1ccccc1)c1ccccn1	0	0	0	0	28	?

Screening results from PubChem BioAssay.
